# D2 antag: antagonizes the human D2 dopamine receptor. P14416. HEK293 TREx D2 cells, calcium flux, dopamine EC80. inhibition, % at 10 µM. actives 2% (n = 340,000). AID 485344; in the data active = inhibition above about 30%; inactive = below that, where a call was filed; also: 0% is about no effect
# Target sequence (P14416 whole entry, looked up): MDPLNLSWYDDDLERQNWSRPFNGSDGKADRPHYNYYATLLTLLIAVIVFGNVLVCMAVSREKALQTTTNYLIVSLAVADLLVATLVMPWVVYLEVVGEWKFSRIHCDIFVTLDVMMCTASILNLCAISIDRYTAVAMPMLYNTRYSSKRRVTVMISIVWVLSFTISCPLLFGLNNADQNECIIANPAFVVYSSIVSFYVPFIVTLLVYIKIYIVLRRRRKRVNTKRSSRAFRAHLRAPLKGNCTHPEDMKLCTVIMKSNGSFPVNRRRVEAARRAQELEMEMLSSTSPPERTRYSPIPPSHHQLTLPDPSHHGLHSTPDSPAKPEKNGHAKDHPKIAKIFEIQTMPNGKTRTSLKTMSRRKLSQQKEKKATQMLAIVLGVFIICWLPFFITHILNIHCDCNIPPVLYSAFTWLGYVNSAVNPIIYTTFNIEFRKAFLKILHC
#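 Inhibition of EC80 dopamine-driven calcium flux, recorded kinetically, defines activity here; cells are a tetracycline-induced HEK293 T-REx line expressing force-coupled D2.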
# D2 PAM-1: human D2 receptor positive allosteric modulation; DiscoveRx D2 beta-arrestin cells, luminescence, 90 min; 100% = 57 uM dopamine signal; potentiation, % (test concentration not listed); actives 0.23% (n = 360,000); AID 624464; in the data active = potentiation above about 50%; inconclusive = mostly about 30% to 49%
#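 PathHunter D2 cells, attached overnight at 37 deg C, received compound in DMSO plus dopamine at EC20 (50 nM final) for 90 min at 37 deg C. Beta-arrestin recruitment was read as luminescence after 1 h with detection reagent at ambient temperature.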
# D2 PAM-2: positive allosteric modulators of human D2 dopamine receptor | P14416 | HEK293 T-REx D2, calcium flux, EC20 dopamine potentiation | potentiation, % at 10 µM | actives 0.34% (n = 340,000) | AID 485347;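 active = potentiation over 3 SD above the plate norm, cut at about 30% in these data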; also: 0% is about no effect
#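 Primary screen. Calcium kinetics in induced HEK293 T-REx D2 cells: compound pre-addition 180 s, EC20 dopamine, 180 s more.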
# D2 ag-1: human D2 receptor agonism in beta-arrestin assay | P14416 | DiscoveRx PathHunter D2 beta-arrestin, luminescence, 90 min; 100% = 57 uM dopamine signal | activation, % (test concentration not listed) | actives 0.084% (n = 360,000); in the data active = activation above about 40%; inconclusive = between about 15% and that limit
#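 Agonist mode: compounds alone added to overnight-plated D2 PathHunter cells for 90 min at 37 C, with 57 uM final dopamine (EC100) defining full response. Beta-arrestin recruitment detected by chemiluminescent reagent, read after 1 h at ambient temperature.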
# D2 ag-2: activates the human D2 dopamine receptor; P14416; HEK293 T-REx D2 cells, calcium flux agonist mode; activation, % at 2 µM; actives 0.53% (n = 340,000); AID 485358;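 active = activation over 3 SD above normal in the single-dose calcium agonist read, cut at about 30% in these data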; also: 0% is about no effect
#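 Calcium-flux readout, 1 cycle/sec over 180 s following compound pin transfer, in inducible HEK293 Trex D2 cells (force-coupled); dopamine controls included. Positive calcium responses during this window marked compounds as potential agonists.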
# Starred values were filed as active, the others as inactive; ? = inconclusive; / = no result given. Hits are enriched below; roughly 2.4% of the tested compounds scored in any of these assays.
SMILES,D2 antag,D2 PAM-1,D2 PAM-2,D2 ag-1,D2 ag-2
Cc1ccc(-n2nc(C(=O)N(C)c3ccc(C)c(C)c3)c3c4ccccc4n(C)c3c2=O)cc1,/,/,0,/,1
CC1Cc2ccccc2N1C(=O)C12CCC(C)(C(=O)C1)C2(C)C (centres undefined),32*,-15,/,0,1
Cc1cc(C)nc(Sc2c(C)n[nH]c2C)n1,32*,-9,-3,1,1
CSc1ccc(CN2CCC2(C)C(=O)Nc2cccc(NS(C)(=O)=O)c2)cc1 (centres undefined),/,-11,/,-4,/
CCc1cc2c(cc3c(=O)n(CC(=O)NCCCN4CCCCCC4)nc(CC)n32)s1,33*,-1,-21,-6,-1
CCOc1ccc(NC(=O)CN(C)Cc2cc(=O)n3c(-c4ccccc4)csc3n2)cc1OCC,41*,-4,4,-3,1
O=C(c1ccco1)N1CCN(C(=O)C2CCN(S(=O)(=O)c3cnc[nH]3)CC2)CC1,52*,-19,13,-2,1
CCc1ccc(-n2c(C)nc3cc(C(=O)NCCc4ccccc4)ccc32)cc1,/,/,5,/,1
COc1ccc(C(C(=O)NCC2CCCO2)N(C(=O)CNC(=O)c2ccco2)c2ccc(C)c(C)c2)cc1OC (centres undefined),12,-6,-10,-3,0
CCCOc1cccc(C2c3c(-c4ccccc4O)n[nH]c3C(=O)N2Cc2ccco2)c1 (centres undefined),/,/,-7,/,-1
O=C1COc2ccc(C(=O)COC(=O)c3ccccc3[N+](=O)[O-])cc2N1,/,-12,0,2,/
O=C(Oc1ccc(Br)cc1C(=S)N1CCOCC1)c1ccc([N+](=O)[O-])cc1[N+](=O)[O-],-4,56*,37*,?,1
S=c1[nH]nc(-c2ccco2)n1Cc1ccccc1,6,-10,11,0,-2
CN=c1scc(-c2cccs2)n1/N=C/c1ccccc1O,0,-34,27,-3,-1
CCC1CN(C(=O)N2CCC(C(=O)N(C)Cc3ccccc3)CC2)c2ccccc2O1 (centres undefined),/,/,-9,/,3
Cc1cc(C)cc(NC(=O)CSc2nccn2C2CCCC2)c1,/,/,1,/,0
CC(=O)Nc1ccc(NC(=O)CSCCc2ccccn2)cc1,-10,-12,34*,-1,0
Cc1nc2sc(C(=O)OCC(=O)N3c4ccccc4CC3C)c(C)c2c(=O)[nH]1 (centres undefined),52*,-1,-7,-1,5
CC1CN(CCOc2ccc([N+](=O)[O-])cc2)CC(C)O1 (centres undefined),-7,-11,5,-1,-1
N#Cc1cccc(N=Cc2c(O)ccc3ccccc23)c1,-8,?,8,5,0
CN(C)CCNC(=O)c1ccc(CS(=O)(=O)c2c(Cl)cccc2Cl)o1,1,-4,0,-7,1
CCCCOc1ccc(CN2CCCCC2)cc1,52*,-17,-10,-3,0
Cc1occc1C(=O)N/N=C/C=C/c1ccccc1[N+](=O)[O-],38*,-5,-20,-4,-1
Cc1ccc(NC(=O)CN2C(=O)NC(C)(c3ccc(Cl)cc3)C2=O)cc1 (centres undefined),-7,-6,1,-3,3
CCCNC(=O)C1(C)CCCN(C(=O)COCc2ccccc2)C1 (centres undefined),/,-11,/,-4,/
SMILES,D2 antag,D2 PAM-1,D2 PAM-2,D2 ag-1,D2 ag-2
COc1ccc(C(C)C)cc1S(=O)(=O)NCc1ccccn1,-12,0,6,-4,0
COc1ccc(-c2csc(C(NC(C)=O)c3ccccc3)n2)cn1 (centres undefined),/,-3,/,-6,/
O=C(NCCc1ccccc1)C(=O)NCC1OCCN1S(=O)(=O)c1ccc(Br)cc1 (centres undefined),31*,-4,-2,11,0
O=C(Nc1cccnc1)c1ccc(CN2CCc3ccccc3C2)cc1,66*,-36,-23,-1,3
N/C(Cc1ccc([N+](=O)[O-])cc1)=N\OC(=O)c1ccc2ccccc2c1,-5,143*,-2,?,1
O=[N+]([O-])c1nn(-c2ccc3c(c2)OCCO3)n(O)c1=NCc1ccc(F)cc1,-11,143*,15,?,-1
COc1ccc(Nc2cc(C(=O)NCc3ccccc3)c3ccccc3n2)cc1OC,/,/,/,/,0

# Screening results as filed in PubChem.
